# How the values were obtained:
# Test in all cases: DAPPL (digital affinity profiling via proximity ligation, sequencing); 10 mM Tris-HCl pH 7.5, 50 mM NaCl, 1 mM DTT, 4% glycerol, room temperature, 30 min; GST-TFs on glutathione beads, 16-mer random dsDNA library, 0.1% formaldehyde crosslink after washing; high values mean tight binding
# Settings in all cases: protein: recombinant; tags: N-terminal GST; dsDNA, one strand shown
# FLI1 = biological target: T1, FLI1 (Homo sapiens, UniProt Q01543 1-452)
# T1 sequence: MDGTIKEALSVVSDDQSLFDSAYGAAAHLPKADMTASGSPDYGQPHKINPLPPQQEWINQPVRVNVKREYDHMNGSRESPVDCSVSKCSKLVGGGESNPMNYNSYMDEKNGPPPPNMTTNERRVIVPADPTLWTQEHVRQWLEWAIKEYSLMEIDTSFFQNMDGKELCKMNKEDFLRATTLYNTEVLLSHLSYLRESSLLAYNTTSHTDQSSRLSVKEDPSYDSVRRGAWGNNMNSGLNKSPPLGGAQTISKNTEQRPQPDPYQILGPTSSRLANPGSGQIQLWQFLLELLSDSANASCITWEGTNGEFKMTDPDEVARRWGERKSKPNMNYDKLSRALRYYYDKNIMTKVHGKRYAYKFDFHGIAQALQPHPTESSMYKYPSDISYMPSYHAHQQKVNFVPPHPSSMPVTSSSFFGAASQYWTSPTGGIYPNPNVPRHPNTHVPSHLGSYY
# How it was run: (§1)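 Sequencing on an Illumina NextSeq500 followed washing, crosslinking with 0.1% formaldehyde, proximity ligation (BsaI/T4 ligase, 1 h, 37 °C) and PCR amplification of pools that had been incubated for 30 min at room temperature with 200 nmole of a random double-stranded 16-mer DNA library in Tris/NaCl/DTT/glycerol buffer. Each pool held DNA-barcoded human transcription factors, expressed in yeast as GST fusions and captured on glutathione beads, plus a tag-only sample. Binding signal is a hexamer's read frequency for a factor divided by its frequency in the tag-only sample.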
# ELK1 = biological target: T2, ELK1 (Homo sapiens, UniProt P19419 1-428)
# T2 sequence: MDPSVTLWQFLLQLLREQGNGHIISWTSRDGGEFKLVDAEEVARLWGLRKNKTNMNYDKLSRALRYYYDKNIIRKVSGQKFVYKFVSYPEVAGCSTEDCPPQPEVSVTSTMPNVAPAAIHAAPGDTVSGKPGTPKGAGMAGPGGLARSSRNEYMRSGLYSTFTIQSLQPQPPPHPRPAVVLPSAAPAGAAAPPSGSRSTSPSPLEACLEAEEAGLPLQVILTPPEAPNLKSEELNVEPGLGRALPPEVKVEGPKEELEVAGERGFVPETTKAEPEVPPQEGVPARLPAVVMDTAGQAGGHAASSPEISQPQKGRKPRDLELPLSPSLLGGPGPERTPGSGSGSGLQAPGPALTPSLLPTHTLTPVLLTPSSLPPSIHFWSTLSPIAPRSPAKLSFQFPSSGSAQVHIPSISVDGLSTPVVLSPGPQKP
# How it was run: as §1
# GABPA = biological target: T3, GABPA (Homo sapiens, UniProt Q06546 1-454)
# T3 sequence: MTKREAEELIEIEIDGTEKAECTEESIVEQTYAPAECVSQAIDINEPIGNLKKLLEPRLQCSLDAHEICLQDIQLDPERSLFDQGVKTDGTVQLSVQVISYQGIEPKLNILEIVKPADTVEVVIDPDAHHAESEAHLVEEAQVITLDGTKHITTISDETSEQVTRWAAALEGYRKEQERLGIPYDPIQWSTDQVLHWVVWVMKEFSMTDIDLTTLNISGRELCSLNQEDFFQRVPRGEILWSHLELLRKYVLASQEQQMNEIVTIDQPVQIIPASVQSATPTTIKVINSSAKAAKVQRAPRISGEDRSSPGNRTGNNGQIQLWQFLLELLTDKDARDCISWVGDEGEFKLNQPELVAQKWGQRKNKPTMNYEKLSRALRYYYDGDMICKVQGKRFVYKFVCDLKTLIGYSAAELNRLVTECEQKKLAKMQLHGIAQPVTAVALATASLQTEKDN
# How it was run: as §1
# ERG = biological target: T4, ERG (Homo sapiens, UniProt P11308 1-479)
# T4 sequence: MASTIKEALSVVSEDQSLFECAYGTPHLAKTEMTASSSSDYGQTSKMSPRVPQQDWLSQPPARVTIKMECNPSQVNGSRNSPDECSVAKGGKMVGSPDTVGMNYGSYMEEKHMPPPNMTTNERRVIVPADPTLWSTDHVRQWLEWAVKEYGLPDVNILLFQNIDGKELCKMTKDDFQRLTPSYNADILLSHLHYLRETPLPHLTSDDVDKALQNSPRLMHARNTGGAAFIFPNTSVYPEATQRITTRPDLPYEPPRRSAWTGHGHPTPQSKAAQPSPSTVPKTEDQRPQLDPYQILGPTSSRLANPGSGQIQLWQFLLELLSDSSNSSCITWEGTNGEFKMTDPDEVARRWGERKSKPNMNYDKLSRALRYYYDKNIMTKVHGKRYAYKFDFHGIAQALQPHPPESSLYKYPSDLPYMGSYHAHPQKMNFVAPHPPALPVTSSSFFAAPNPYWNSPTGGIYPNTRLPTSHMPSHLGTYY
# How it was run: as §1
# ELF1 = ELF1 (Homo sapiens, UniProt P32519 1-619)
# How it was run: as §1
# EHF = biological target: T5, EHF (Homo sapiens, UniProt Q9NZC4 1-300)
# T5 sequence: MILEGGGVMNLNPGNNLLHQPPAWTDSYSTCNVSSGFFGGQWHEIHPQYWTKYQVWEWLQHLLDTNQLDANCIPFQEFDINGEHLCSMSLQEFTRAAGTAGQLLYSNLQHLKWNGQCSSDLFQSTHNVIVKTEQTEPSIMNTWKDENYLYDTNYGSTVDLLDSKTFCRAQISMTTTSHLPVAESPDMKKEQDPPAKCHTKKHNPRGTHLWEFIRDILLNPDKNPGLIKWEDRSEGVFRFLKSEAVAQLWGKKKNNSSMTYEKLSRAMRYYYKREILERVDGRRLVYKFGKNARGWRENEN
# How it was run: as §1
# SPI1 = SPI1 (Homo sapiens, UniProt P17947 1-270)
# How it was run: as §1
# SPIB = SPIB (Homo sapiens, UniProt Q01892 1-262)
# How it was run: as §1
# ELK3 = biological target: T6, ELK3 (Homo sapiens, UniProt P41970 1-407)
# T6 sequence: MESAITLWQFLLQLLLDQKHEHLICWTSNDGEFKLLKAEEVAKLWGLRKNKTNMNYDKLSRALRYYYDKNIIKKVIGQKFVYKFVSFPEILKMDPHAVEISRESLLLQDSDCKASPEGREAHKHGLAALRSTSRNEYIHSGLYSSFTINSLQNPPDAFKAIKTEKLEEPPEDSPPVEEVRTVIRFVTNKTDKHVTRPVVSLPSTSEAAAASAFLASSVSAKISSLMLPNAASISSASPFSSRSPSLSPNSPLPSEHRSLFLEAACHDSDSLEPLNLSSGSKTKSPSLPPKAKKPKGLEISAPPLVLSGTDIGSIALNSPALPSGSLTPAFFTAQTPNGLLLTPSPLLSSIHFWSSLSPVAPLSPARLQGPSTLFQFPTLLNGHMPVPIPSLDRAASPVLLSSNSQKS
# How it was run: as §1
# Chain of SPIB (Q01892 whole entry): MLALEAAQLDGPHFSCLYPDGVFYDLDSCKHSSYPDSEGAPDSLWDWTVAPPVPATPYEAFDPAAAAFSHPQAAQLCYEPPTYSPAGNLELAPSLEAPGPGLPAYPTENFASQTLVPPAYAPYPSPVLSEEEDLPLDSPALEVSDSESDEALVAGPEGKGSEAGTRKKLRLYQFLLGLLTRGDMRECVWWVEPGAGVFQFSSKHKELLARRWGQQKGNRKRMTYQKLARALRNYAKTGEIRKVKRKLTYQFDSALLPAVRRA
# Chain of ELF1 (P32519 whole entry): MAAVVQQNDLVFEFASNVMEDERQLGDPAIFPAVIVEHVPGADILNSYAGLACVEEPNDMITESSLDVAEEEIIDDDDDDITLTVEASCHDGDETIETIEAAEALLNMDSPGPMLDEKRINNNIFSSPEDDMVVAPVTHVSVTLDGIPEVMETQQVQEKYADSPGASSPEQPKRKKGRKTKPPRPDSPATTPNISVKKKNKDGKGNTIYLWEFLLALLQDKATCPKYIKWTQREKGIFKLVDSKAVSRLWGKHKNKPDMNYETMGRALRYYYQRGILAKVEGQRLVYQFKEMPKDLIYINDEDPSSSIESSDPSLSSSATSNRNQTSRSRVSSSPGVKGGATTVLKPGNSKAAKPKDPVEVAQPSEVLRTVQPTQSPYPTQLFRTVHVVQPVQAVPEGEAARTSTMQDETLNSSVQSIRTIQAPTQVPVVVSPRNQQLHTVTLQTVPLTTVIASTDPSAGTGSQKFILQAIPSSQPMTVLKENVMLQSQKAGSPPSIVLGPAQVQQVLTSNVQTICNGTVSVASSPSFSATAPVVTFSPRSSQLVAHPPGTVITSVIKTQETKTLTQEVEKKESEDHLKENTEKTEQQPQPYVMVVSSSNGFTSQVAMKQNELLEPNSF
sequence,measurement,setting,value
TTCTGC,binding signal,FLI1,"1.54 fold enrichment (6-mer frequency, TF over GST control)"
same,binding signal,ELK1,"1.49 fold enrichment (6-mer frequency, TF over GST control)"
same,binding signal,GABPA,"1.4 fold enrichment (6-mer frequency, TF over GST control)"
same,binding signal,ERG,"1.32 fold enrichment (6-mer frequency, TF over GST control)"
same,binding signal,ELF1,"1.52 fold enrichment (6-mer frequency, TF over GST control)"
same,binding signal,EHF,"1.46 fold enrichment (6-mer frequency, TF over GST control)"
same,binding signal,SPI1,"1.5 fold enrichment (6-mer frequency, TF over GST control)"
same,binding signal,SPIB,"1.34 fold enrichment (6-mer frequency, TF over GST control)"
same,binding signal,ELK3,"1.39 fold enrichment (6-mer frequency, TF over GST control)"
